Screening results: PubChem BioAssay, National Center for Advancing Translational Sciences (NCATS)
Six1-Eya2 inh = qHTS Assay for Inhibitors of the Six1/Eya2 Interaction; AlphaScreen GST-Six1/His-Eya2 binding, biochemical; active compounds read low; AID 651725, 2012; activity change, % (concentration not given with the values); 0.56% of 360,000 active; Homeobox protein SIX1 (Homo sapiens) + Protein phosphatase EYA2 (Homo sapiens), …
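Six1/Eya2 binding was read as AlphaScreen signal after compounds were pinned into GST-Six1 plus His-tagged Eya2 (5X stock 250/500 nM) in pH 8.0 Tris/NaCl/TCEP buffer, beads added, then incubated 1 h, 37 C, dark.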
pAkt inh = HTS Assay for Inhibitors of Akt Phophorylation: Primary Screen. Neuro2A IGF-stimulated pAkt S473 HTRF, 20 min; active compounds read low. AID 651550, 2012. 0.32% of 360,000 active. activity change, % for hits at 50 µM; in the data active means activity change below about -80%; inconclusive means mostly about -51% to -80%
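Neuro2A cells in DMEM with 0.5% FBS, overnight at 37 deg C, given compound at single 50 µM final, then IGF (6 nM final) for 20 min at 37 deg C. Lysed; phospho-Akt Ser473 by HTRF after 24 h, 665/615 ratio.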
PI5P4K alpha inh = qHTS for Inhibitors of phosphatidylinositol 5-phosphate 4-kinase (PI5P4K); Phosphatidylinositol 5-phosphate 4-kinase type-2 alpha (Homo sapiens), P48426; PI5P4Kalpha enzyme, ADP-Glo luminescence, 60 min; active compounds read low; max response, %; 1.2% of 330,000 active; active means max response of -50% or lower; inconclusive means between -30% and -50%; inactive means -30% or higher; further: value at the top dose of about 77 µM
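Reactions run in 0.038 M HEPES pH 7.4, 0.28 mM EGTA, 0.1% CHAPS and 5% DMSO, with PI5P4Kalpha, substrate, compound and 5 microM ATP final, one hour at room temperature. Readout is ADP-Glo luminescence.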
CtBP-E1A inh = qHTS Assay for Inhibitors of the CtBP/E1A Interaction; CtBP / adenovirus E1A interaction (AlphaScreen); AlphaScreen GST-E1A/His-CtBP binding, 1536-well; active compounds read low; activity change, % (no concentration beside the values); 0.49% of 340,000 active; AID 651724, 2012
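Homogeneous bead-based format: GST-tagged E1A captured on glutathione donor beads, His-tagged CtBP on nickel acceptor beads; compounds precede bead addition by 2 h at 37 °C.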
PI4K2A block = qHTS for small molecular inhibitors of PI4K2A. Phosphatidylinositol 4-kinase type 2-alpha (Homo sapiens), Q9BTU6. purified PI4K2A, ADP-Glo luminescence, 1 h; active compounds read low. 0.13% of 420,000 active. activity change, negative = inhibition, % at 76.9 µM; in the data active means activity change below about -50%; inconclusive means mostly about -30% to -49%;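 further: -100% = wells without enzyme as full effect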
Target sequence (Q9BTU6 whole entry, looked up): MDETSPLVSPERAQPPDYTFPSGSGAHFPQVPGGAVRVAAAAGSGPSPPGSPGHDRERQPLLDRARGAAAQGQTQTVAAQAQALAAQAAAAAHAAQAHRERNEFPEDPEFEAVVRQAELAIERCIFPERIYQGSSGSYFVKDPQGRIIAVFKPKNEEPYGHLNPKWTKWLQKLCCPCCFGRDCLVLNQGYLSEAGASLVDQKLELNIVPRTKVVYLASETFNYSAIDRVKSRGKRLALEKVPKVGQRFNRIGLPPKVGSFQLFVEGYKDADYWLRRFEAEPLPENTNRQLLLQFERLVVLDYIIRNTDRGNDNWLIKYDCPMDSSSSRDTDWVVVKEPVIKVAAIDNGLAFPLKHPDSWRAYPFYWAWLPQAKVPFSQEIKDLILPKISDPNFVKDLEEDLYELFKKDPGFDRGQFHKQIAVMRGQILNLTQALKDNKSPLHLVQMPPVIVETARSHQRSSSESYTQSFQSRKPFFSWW
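PI4K2A activity was measured by ADP-Glo luminescence: enzyme (4 ug/mL stock) and phosphatidylinositol (1.2 mM stock) in Tris pH 7.5/MgCl2/EGTA/Triton X-100 buffer were reacted with ATP (300 microM stock) for one hour at ambient temperature.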
* marks the source's active call; other numbers are inactive results; i = inactive; ? = inconclusive; . = no result given; ! = not active in a repeat. Rows were chosen to be rich in hits. Some 1.8% of all compounds tested hit in one or more screens of this group. Unless noted, no stated cut-off is given here; in the data, active means activity change below about -65%; inconclusive means mostly about -30% to -63%; inactive means weaker than that. Unless noted, on the % scale 0 is the no-effect control and ±100 the full control effect.

SMILES | Six1-Eya2 inh | pAkt inh | PI5P4K alpha inh | CtBP-E1A inh | PI4K2A block
N#CC1=C(N)Oc2n[nH]c(-c3cccs3)c2C1c1ccsc1 (configuration not stated) | -22.2 | i | -56.1* | -5.1 | -15.3
COc1cccc(NC(=O)NCc2ccccn2)c1 | -7.9 | i | 9.6 | -0.5 | -5.7
COc1ccc2nc(/N=C/c3c(C)[nH]n(-c4ccc(C)cc4)c3=O)sc2c1 | -75.6* | i | -22.4 | ? | -11.8
Cc1ccc(OCCCC(=O)NCc2ccco2)cc1 | -1.5 | i | . | -0.2 | -2.0
CCCC(=O)NC(c1ccco1)c1cc(Cl)c2cccnc2c1O (configuration not stated) | -83.2* | i | -1.0 | -90.0* | -5.0
Cc1cc(C(=O)N2CCN(S(C)(=O)=O)CC2)sc1-c1ccccc1 | 3.0 | -82.2%* | . | 1.3 | 2.0
Cc1nn(C(C)C(=O)NC2CCC(C)CC2)c(=O)c2cc3sccc3n12 (configuration not stated) | . | . | . | . | 0.2
Cc1cccn2c(=O)c3cc(C#N)c(=NC(=O)c4ccccc4)n(Cc4ccco4)c3nc12 | ? | i | -73.3*! | ? | ?
Oc1c(Br)cc(/C=N/n2c(-c3ccccc3)n[nH]c2=S)cc1Br | -9.6 | i | -92.4* | 15.3 | 0.9
CS(=O)(=O)N(Cc1ccc(C(=O)NN=C2CCCC2)cc1)c1ccccc1 | -0.3 | i | 5.2 | -14.0 | -3.6
Oc1c(C(Nc2nc3ccccc3s2)c2ccco2)ccc2cccnc12 (configuration not stated) | -72.7* | i | 2.5 | -16.4 | 1.1
Cc1cc(NS(=O)(=O)c2ccc(NC(=O)c3cnc(Cl)c(Cl)c3)cc2)nc(C)n1 | -90.8* | i | -0.8 | . | -1.4
O=S(=O)(/C=C/c1ccccc1)n1cnc2ccccc21 | 11.6 | -117.8%* | -5.7 | 4.8 | 4.3
COc1ccc(/C=C2/C(=O)N(c3cccc(F)c3)N=C2C)c(OC)c1 | 7.2 | i | 6.5 | -12.1 | -50.8*
CCNC(=O)C(=O)N/N=C/c1cc([N+](=O)[O-])ccc1O | -92.2* | i | 2.5 | -94.3* | 1.7
CCc1nc2ccc(C(=O)NCCN3CCOCC3)cn2c1N(C)Cc1ccc(OC)cc1 | -8.2 | i | -7.7 | 0.1 | -3.1
CC(C)(C)C(=O)/C=C(\N)c1ccncc1 | -7.6 | -101.1%* | 1.0 | -5.1 | 6.0
C=CCNc1nc(-c2c(C)nc3ncccn23)cs1 | -17.4 | i | -0.4 | -14.6 | -9.2
NC(=S)NNc1cccc2cccnc12 | -92.4* | i | -28.6 | -91.6* | ?
COc1ccc(CC(=O)OCn2nnc3ccccc3c2=O)cc1OC | 2.2 | i | 0.3 | . | -2.0
CN1C(=O)/C(=C/c2coc3ccc(O)cc3c2=O)SC1=S | -5.5 | i | -1.4 | -9.8 | -0.1
ON=C1c2ccccc2-c2ccccc21 | 2.8 | i | 177.5 | 0.2 | 5.2
Cc1ccc(/C=C/C(=O)N2CCN(S(=O)(=O)c3ccc(C)c(C)c3)CC2)o1 | -0.9 | i | -73.5* | 0.0 | -21.4
COc1ccc(CN(C)C(C)C(=O)Nc2cccc3ccccc23)cc1 (configuration not stated) | -4.0 | i | 18.9 | 8.7 | -5.2
O=C1c2ccsc2SCCN1Cc1ccc(Cl)cc1Cl | 0.0 | -106.4%* | 10.3 | -0.3 | -3.0
SMILES | Six1-Eya2 inh | pAkt inh | PI5P4K alpha inh | CtBP-E1A inh | PI4K2A block
CC(=O)N1c2ccccc2C(=O)C1N1CCN(c2ccccc2F)CC1 (configuration not stated) | . | . | . | . | 1.0
Cc1occc1CNc1ncnc2ccc(-c3ccc4c(c3)OCO4)cc12 | . | . | . | . | -13.4
COc1cc(C(=O)NCc2nnc(SCC(=O)Nc3nccs3)o2)cc(OC)c1OC | -84.3* | i | 0.0 | -77.7* | -3.2
COc1cc(C=NNC(=O)c2ccccc2NS(=O)(=O)c2cccs2)cc(OC)c1O | -8.0 | i | 5.7 | -4.4 | -3.3
Cc1c2cc(O)c(=O)cc-2oc2cc(O)c(O)cc12 | -88.9* | i | . | -93.8* | ?
O=C(N/N=C/c1ccccc1O)c1cccc(C(F)(F)F)c1 | -78.9* | i | 4.2 | -81.4* | 0.7
Cc1cccc(C(=O)N/N=C/c2cc(Br)c(Br)o2)c1 | -24.4 | i | -15.0 | -11.9 | 1.1
O=C(c1cc2ccccc2oc1=O)N(Cc1ccccc1)Cc1ccc2c(c1)OCO2 | -6.4 | -123.8%* | . | -7.5 | -0.4
COc1ccc(Nc2c([N+](=O)[O-])ccc3c2=NC2(CCCCC2)N=3)cc1 | -78.4* | i | 0.3 | -75.9* | -1.7
CC(NC(=O)Nc1ccc(O)cc1)(C(F)(F)F)C(F)(F)F | 10.0 | i | 17.9 | ? | -51.4*
CC(C)n1c(=O)[nH][nH]c1=S | 0.0 | i | -102.9* | 2.2 | -14.3
C=CCn1c(SCCC(=O)O)nnc1-c1cccs1 | 7.8 | i | -0.3 | 3.7 | -8.8
COc1cc(/C=C(\CC(=O)O)c2nc3ccccc3s2)ccc1OCC(=O)Nc1ccccc1F | -22.6 | i | -1.9 | ? | -3.5
CCOc1ccc(CC(=O)Nc2cccc(-c3nc4cccnc4s3)c2C)cc1 | . | . | . | . | -6.3
COCCn1nnnc1C(c1cc2cccc(C)c2[nH]c1=O)N1CCN(c2ccccc2F)CC1 (configuration not stated) | -9.0 | -89.6%* | 2.5 | -5.6 | -8.0
O=P(O)(CCc1ccccc1)C(O)c1ccccc1 (configuration not stated) | 2.4 | i | 4.8 | 13.2 | -6.8
O=C(N/N=C/c1ccccn1)c1ccc(Br)cc1 | ? | i | 0.8 | -65.2* | -0.3
O=C1c2ccccc2C(=O)c2c(O)c(O)cc(O)c21 | -11.3 | i | -105.9* | ? | -14.0
C/C(=N\NC(=O)c1ccncc1)c1cc2ccccc2o1 | -2.3 | i | 0.0 | -7.3 | 0.5
Cc1nc(-c2ccccc2)sc1C(=O)O | 3.7 | i | ? | 6.5 | -12.0
CCCn1c(SCC(=O)NCc2ccccc2)nnc1-c1ccncc1 | -0.8 | -115.0%* | -7.8 | 3.6 | 1.1
O=C(Nn1cc(C(=O)Nc2ccc(F)cc2F)c2ccccc2c1=O)c1cnccn1 | -72.3* | i | 4.8 | ? | -5.9
N=C1/C(=C\c2coc3ccccc3c2=O)C(=O)N=C2SC(c3ccncc3)=NN12 | ? | i | -74.3* | -25.9 | -20.3
COc1ccccc1OCCC(=O)Nc1cccc(S(=O)(=O)N2CCCCC2)c1 | -3.0 | i | -5.9 | -2.7 | 0.0
